# Compound activity from PubChem.
# Sm TGR inh: inhibitors of Schistosoma mansoni thioredoxin glutathione reductase; purified TGR, DTNB reduction, TNB absorbance 405 nm; Potency, µM (doses to about 114 µM), actives largely listed as inhibitors; actives 3% (n = 360,000); further: nearly all actives have a fitted effect of over 60% in size
#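 First, TGR (20 nM dispensed) and NADPH were mixed with compound. Second, a 15 min room-temperature incubation followed. Third, further NADPH and then DTNB were added to start the reaction. Finally, TNB absorbance was monitored kinetically.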
# Pf growth 48h: P. falciparum growth inhibition at 48 hours (one generation); P. falciparum luciferase growth in erythrocytes, 48 h; Potency, µM (doses to about 28.7 µM), most hits filed as inhibitors; actives 5.9% (n = 310,000)
#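 Luminescence readout; reporter = integrated firefly luciferase in P. falciparum. RBC culture at 2% hematocrit, 0.1% parasitemia final, 37 C/5% CO2; decreased signal taken as growth inhibition.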
# HCMV antiviral: human cytomegalovirus inhibition. activity change, negative = inhibition, % at 57.5 µM. actives 4.5% (n = 410,000). AID 1259415. HFF cells, HCMV-luciferase reporter, 72 h; active compounds read low; in the data active means activity change below about -60%; inconclusive means no clear call, values can overlap the other calls; inactive means above about -39%
#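 HFF cells seeded 16 h at 37C, treated with compounds, infected with luciferase-reporter HCMV at MOI 1 PFU/cell; luciferase read at 72 h post infection, normalized to buffer-only and Salinomycin controls.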
# Pf growth 96h: P. falciparum growth inhibition at 96 hours; P. falciparum luciferase reporter growth, 96 h; Potency, µM (doses to about 28.7 µM), actives largely listed as inhibitors; AID 504834; actives 6.9% (n = 320,000)
#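 Erythrocytes infected with luciferase-expressing P. falciparum were dispensed at 2% hematocrit and 0.05% parasitemia (final), then incubated with compounds 96 hours at 37 C in 5% CO2. Luminescence after detection reagent addition reported growth.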
# Giardia FBPA inh: blocks Giardia fructose-bisphosphate aldolase activity; actives 0.71% (n = 290,000); Potency, µM (top dose mostly 59.6 µM), hits mostly inhibitors; A8B2U2; purified Giardia FBPA; further: nearly all actives have a fitted effect of over 55% in size
# Target sequence (A8B2U2 whole entry, looked up): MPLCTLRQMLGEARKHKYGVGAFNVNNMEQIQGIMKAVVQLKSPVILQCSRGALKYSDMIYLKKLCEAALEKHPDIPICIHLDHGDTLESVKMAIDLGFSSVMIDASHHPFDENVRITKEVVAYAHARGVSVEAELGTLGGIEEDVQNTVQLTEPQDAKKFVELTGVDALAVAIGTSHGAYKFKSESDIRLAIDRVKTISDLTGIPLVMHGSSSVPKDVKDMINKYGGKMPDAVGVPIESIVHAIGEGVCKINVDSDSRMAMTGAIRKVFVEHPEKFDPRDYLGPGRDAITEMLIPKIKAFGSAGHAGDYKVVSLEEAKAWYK
#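 Giardia FBPA (40 nM reagent) was preincubated 10 min at RT with compound (up to 57.5 uM final), then substrate plus GAPDH/TPI/NAD/arsenate coupling system with diaphorase/resazurin was added; resorufin fluorescence (525/598 nm) was read after 20 min.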
# A number is an active result; i = inactive; ? = inconclusive; nt = no result given; [ ] = dose if it differs, or a comment. In the library only some 14% were active in any assay of this set; here they are far more common. Unless noted, the call rests on the fitted dose curve; in most records, active means well fitted curve in the direction sought with a large enough effect; inconclusive means small, poorly fitted or top-dose-only effect, or another doubt; inactive means no such curve, though single readings can be large; an effect the other way counts as inactive or inconclusive.
SMILES,Sm TGR inh,Pf growth 48h,HCMV antiviral,Pf growth 96h,Giardia FBPA inh
O=C(NCCc1csc(-c2cccnc2)n1)c1ccc(Br)o1,28µM,?,i,8.3µM,i
COc1cc(OC)cc(C(=O)Nc2nc(CC(=O)NC(C)c3ccccc3)cs2)c1 (centres undefined),i,?,i,?,nt
CC(=O)N1CCN(C(=O)c2ccc3oc(CCCc4ccccc4)nc3c2)CC1,i,i,i,13µM,i
CC(O)[C@@H]1NC(=O)[C@H](CCCN)NC(=O)[C@@H](Cc2c[nH]c3ccccc23)NC(=O)[C@H](Cc2ccc(O)cc2)NC(=O)[C@@H](NC(=O)[C@H](N)Cc2ccccc2)CSSC(C)(C)C(C(=O)N[C@H](C(N)=O)[C@@H](C)O)NC1=O (some centres undefined),nt,nt,nt,nt,i
CCOC(=O)[C@H]1[C@H]2COc3ccc(Br)cc3[C@@H]2N2C(=O)CN(Cc3ccc(F)cc3)C(=O)[C@@]12C,i,13µM,i,?,nt
CS(=O)(=O)c1ncc(Cl)c(C(=O)Nc2ccc(N3CCOCC3)cc2)n1,15.8µM,i,nt,?,i
CSc1ccccc1C(=O)Nc1ccc2c(c1)OCCO2,i,i,i,?,i
CC1CC1C(=O)OCC(=O)Nc1ccc(S(=O)(=O)N2CCOCC2)cc1 (centres undefined),nt,nt,i,nt,nt
COc1cccc(CCc2ccccc2OCC(CN(C)C)OC(=O)CCC(=O)O)c1 (centres undefined),nt,4.8µM,nt,3.4µM,nt
COc1ccccc1CNC(=O)c1ccc(C)s1,i,i,i,6.57µM,i
O=C(COCC(=O)N/N=C/c1ccccc1F)N/N=C/c1ccccc1F,i,i,i,9.28µM,i
COc1ccc(CCN(C)Cc2ccc(C(=O)Nc3ccccc3)cc2)cc1OC,i,?,-73,?,nt
Nc1c(C(=O)NCCC2=CCCCC2)sc2ccc(S(=O)(=O)N3CCCCC3)cc12,i,13.1µM,i,?,i
CCOC(=O)c1c(NC(C)=O)sc2c(O)c(Br)cc(Br)c12,40µM,i,?,i,?
COc1ccccc1CNC(=O)CSc1nn2c(=O)c(C(C)(C)C)nnc2s1,i,2.9µM,i,?,i
CCN(c1ccccc1)S(=O)(=O)c1ccc(C(=O)Nc2cc(C)ccn2)cc1,i,i,i,?,nt
Cc1cccc2c(N=O)c(O)n(CCc3ccccc3)c12,i,?,i,?,nt
CN(c1ccccc1C(=O)NCc1ccco1)S(C)(=O)=O,40µM,i,i,nt,i
COc1cccc(C2Nc3c(F)cc(Br)cc3C3C=CCC32)c1OC (centres undefined),i,9.28µM,i,11.7µM,i
COc1ccc(-c2nnc(SCC(=O)Oc3cccc(C)c3C)o2)cc1,i,nt,i,nt,nt
CCN(CC)c1ccc(NC(=O)c2cnc3ccccn3c2=O)c(C)c1,i,i,-72.9,?,i
CCOC(=O)N1CCC(NS(=O)(=O)c2ccccc2)CC1,44.7µM,i,i,i,i
CC(C)NC(=O)CN(C(=O)CCC(=O)Nc1nccs1)c1ccc2c(c1)OCO2,i,i,i,13.1µM,nt
CCOC(=O)C1=C(C)N=c2s/c(=C3\C(=O)Nc4ccccc43)c(=O)n2C1c1ccc2c(c1)OCO2 (centres undefined),3.98µM,i,i,nt,i
CC1(C)S[C@@H]2[C@H](NC(=O)[C@H](N)c3ccccc3)C(=O)N2[C@H]1C(=O)OC1OC(=O)c2ccccc21 (some centres undefined),i,i,i,i,nt
SMILES,Sm TGR inh,Pf growth 48h,HCMV antiviral,Pf growth 96h,Giardia FBPA inh
CCC(c1nnnn1Cc1ccco1)N(CCc1ccccc1)Cc1cc2cc(C)ccc2[nH]c1=O (centres undefined),?,13.1µM,i,i,?
CCOc1ccc(N2CC(=O)Nc3ccccc3NCC2=O)cc1,?,i,i,8.28µM,i
O=C(O)CSc1nnc(-c2cccc(S(=O)(=O)N3CCOCC3)c2)n1-c1ccc(F)cc1,nt,nt,i,nt,nt
NS(=O)(=O)c1ccc(CCNC(=S)NC2CCCCC2)cc1,i,i,i,i,i
CCc1ccc(Nc2cc(=O)n(C3CCCCC3)c(=O)[nH]2)cc1,i,0.147µM,i,i,i
O=C(COC(=O)c1ccc(S(=O)(=O)C(F)F)cc1)Nc1cccnc1Cl,i,i,i,i,nt
O=C(CSC1=NC2(CCCCCC2)N=C1c1ccccc1)Nc1ccc2c(c1)OCCO2,i,?,?,i,i
CCC(=O)Nc1ccc2c(c1)OC[C@@H](C)N(Cc1ccccc1F)C[C@@H](C)[C@@H](OC)CN(C)C2=O,nt,nt,i,nt,nt
CC(C)n1c(N2CCCC2)nc2c1c(=O)[nH]c(=O)n2C,i,i,i,i,i
COc1cccc(CCc2nnc(CCC(=O)NCCC3CCCCO3)o2)c1 (centres undefined),i,i,i,i,i
